The supplement of paper PMC11732987, “Enantioselective OTUD7B fragment discovery through chemoproteomics screening and high-throughput optimisation” (Communications Chemistry, 2025)
Values without a mark were called inactive.

Experiments:
Assay in all cases: log2 ratio of Biotin-Ahx-Ub-VS probe labelling (fragment/DMSO); higher = less target engagement (more negative = stronger competition), active = hit call of the paper (q ≤ 0.05, log2 ratio ≤ -1)
Conditions in all cases: compound concentration: 200 uM; treatment time: 3 h
[1] = target: UniProt O00507
How it was run: (§1)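 Using Biotin-Ahx-Ub-VS at 0.5 µM final for 1 h, DUBs were labelled in HEK293T lysate (495 µg per sample) that had first been treated in triplicate with fragment at 200 µM or vehicle for 3 h. NeutrAvidin enrichment, LysC and trypsin digestion and diaPASEF LC-MS/MS followed. Spectronaut label-free quantities were global-median-normalised. Values are average log2 fragment/vehicle ratios by unpaired t-test, using proteins with ≥2 unique peptides.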

[2] = target: UniProt P51784
How it was run: as §1

[3] = target: T1, UniProt Q5T2D3
T1 sequence (whole entry): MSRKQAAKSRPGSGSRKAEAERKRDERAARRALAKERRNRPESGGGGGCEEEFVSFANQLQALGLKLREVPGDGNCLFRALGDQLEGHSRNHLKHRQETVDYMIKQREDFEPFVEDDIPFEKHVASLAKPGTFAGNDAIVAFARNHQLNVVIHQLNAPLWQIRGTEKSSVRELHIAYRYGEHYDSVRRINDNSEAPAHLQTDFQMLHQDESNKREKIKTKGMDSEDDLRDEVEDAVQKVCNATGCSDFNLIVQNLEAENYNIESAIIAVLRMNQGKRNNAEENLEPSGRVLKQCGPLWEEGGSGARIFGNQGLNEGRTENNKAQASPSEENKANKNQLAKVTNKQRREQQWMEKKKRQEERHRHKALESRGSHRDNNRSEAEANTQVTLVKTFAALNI
How it was run: as §1

[4] = target: T2, UniProt Q8TE49
T2 sequence (whole entry): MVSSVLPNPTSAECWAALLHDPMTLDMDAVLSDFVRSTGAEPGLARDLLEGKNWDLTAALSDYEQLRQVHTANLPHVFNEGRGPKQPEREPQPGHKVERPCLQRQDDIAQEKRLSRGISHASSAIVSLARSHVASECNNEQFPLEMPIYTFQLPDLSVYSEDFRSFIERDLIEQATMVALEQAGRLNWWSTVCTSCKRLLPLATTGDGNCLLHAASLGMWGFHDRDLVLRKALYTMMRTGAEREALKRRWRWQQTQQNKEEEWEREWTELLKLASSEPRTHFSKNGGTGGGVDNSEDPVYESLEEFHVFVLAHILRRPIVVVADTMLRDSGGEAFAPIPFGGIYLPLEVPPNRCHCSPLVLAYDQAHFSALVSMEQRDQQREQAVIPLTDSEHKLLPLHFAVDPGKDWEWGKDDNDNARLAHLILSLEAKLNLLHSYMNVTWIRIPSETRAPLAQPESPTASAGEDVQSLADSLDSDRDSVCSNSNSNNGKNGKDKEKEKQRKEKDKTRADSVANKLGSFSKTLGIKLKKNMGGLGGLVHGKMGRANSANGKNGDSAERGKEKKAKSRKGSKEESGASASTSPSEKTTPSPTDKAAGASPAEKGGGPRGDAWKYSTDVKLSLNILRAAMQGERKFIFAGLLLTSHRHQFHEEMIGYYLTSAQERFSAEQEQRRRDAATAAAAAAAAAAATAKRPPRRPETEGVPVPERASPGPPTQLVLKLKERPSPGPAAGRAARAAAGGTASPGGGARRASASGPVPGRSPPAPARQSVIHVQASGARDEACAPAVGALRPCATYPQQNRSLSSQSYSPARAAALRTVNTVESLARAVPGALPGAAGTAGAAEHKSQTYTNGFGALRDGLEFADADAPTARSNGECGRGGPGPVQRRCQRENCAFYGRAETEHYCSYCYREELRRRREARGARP
How it was run: as §1

[5] = target: T3, UniProt Q9P2H5
T3 sequence (whole entry): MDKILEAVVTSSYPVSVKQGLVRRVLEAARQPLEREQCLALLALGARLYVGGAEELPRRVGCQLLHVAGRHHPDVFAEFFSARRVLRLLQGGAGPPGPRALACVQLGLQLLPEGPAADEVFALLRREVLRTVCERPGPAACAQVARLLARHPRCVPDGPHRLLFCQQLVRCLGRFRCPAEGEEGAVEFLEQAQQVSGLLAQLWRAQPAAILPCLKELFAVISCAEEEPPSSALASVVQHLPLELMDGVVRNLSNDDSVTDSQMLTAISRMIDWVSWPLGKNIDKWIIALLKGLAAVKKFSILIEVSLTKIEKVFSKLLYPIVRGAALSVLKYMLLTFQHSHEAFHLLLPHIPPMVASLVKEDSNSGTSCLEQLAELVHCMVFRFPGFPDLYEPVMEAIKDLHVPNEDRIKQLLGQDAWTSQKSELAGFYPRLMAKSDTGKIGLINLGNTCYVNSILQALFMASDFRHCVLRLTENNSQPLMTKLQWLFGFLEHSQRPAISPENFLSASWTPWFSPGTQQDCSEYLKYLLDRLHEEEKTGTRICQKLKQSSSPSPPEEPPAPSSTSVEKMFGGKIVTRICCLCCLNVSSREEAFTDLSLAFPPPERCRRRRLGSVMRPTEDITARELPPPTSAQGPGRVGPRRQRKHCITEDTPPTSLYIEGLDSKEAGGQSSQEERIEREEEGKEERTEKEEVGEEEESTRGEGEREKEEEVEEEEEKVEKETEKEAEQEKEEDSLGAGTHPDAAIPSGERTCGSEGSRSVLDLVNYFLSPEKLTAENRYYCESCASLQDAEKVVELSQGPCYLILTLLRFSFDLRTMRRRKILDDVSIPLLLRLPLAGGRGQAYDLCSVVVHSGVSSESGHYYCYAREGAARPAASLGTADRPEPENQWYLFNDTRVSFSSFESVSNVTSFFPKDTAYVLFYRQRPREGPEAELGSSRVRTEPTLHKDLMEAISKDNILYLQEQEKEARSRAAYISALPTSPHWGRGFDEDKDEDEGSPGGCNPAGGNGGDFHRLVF
How it was run: as §1

[6] = target: T4, UniProt Q9UGI0
T4 sequence (whole entry): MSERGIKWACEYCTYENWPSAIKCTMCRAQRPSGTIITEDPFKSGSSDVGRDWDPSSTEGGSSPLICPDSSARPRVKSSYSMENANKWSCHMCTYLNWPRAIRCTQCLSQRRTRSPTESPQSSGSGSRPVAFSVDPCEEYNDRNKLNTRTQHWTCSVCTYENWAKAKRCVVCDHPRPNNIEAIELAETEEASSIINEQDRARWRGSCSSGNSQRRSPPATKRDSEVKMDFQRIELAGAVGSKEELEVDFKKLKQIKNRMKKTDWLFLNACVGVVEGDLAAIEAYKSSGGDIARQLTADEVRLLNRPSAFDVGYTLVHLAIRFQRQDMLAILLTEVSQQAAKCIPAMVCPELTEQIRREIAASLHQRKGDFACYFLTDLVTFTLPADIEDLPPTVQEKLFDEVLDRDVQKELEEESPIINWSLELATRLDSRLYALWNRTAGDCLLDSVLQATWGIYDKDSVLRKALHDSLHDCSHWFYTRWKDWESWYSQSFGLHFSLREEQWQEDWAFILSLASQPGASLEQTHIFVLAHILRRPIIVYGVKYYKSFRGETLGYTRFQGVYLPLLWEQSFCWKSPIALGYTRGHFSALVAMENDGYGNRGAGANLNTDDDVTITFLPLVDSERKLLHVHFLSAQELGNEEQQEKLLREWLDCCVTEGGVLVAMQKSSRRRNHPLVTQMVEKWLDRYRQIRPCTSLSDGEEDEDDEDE
How it was run: as §1

[7] = target: T5, YOD1 (UniProt Q5VVQ6)
T5 sequence (whole entry): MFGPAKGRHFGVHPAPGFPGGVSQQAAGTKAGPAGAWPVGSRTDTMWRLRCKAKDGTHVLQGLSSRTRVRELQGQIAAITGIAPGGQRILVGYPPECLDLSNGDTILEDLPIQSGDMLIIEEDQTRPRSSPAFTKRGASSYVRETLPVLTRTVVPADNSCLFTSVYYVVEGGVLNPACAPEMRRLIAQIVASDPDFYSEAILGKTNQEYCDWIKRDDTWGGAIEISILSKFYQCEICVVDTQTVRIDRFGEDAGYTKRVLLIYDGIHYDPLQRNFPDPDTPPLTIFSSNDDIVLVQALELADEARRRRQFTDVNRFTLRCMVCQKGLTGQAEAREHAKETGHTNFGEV
How it was run: as §1

Chain of UniProt O00507 (O00507 whole entry, the tested form may be a part): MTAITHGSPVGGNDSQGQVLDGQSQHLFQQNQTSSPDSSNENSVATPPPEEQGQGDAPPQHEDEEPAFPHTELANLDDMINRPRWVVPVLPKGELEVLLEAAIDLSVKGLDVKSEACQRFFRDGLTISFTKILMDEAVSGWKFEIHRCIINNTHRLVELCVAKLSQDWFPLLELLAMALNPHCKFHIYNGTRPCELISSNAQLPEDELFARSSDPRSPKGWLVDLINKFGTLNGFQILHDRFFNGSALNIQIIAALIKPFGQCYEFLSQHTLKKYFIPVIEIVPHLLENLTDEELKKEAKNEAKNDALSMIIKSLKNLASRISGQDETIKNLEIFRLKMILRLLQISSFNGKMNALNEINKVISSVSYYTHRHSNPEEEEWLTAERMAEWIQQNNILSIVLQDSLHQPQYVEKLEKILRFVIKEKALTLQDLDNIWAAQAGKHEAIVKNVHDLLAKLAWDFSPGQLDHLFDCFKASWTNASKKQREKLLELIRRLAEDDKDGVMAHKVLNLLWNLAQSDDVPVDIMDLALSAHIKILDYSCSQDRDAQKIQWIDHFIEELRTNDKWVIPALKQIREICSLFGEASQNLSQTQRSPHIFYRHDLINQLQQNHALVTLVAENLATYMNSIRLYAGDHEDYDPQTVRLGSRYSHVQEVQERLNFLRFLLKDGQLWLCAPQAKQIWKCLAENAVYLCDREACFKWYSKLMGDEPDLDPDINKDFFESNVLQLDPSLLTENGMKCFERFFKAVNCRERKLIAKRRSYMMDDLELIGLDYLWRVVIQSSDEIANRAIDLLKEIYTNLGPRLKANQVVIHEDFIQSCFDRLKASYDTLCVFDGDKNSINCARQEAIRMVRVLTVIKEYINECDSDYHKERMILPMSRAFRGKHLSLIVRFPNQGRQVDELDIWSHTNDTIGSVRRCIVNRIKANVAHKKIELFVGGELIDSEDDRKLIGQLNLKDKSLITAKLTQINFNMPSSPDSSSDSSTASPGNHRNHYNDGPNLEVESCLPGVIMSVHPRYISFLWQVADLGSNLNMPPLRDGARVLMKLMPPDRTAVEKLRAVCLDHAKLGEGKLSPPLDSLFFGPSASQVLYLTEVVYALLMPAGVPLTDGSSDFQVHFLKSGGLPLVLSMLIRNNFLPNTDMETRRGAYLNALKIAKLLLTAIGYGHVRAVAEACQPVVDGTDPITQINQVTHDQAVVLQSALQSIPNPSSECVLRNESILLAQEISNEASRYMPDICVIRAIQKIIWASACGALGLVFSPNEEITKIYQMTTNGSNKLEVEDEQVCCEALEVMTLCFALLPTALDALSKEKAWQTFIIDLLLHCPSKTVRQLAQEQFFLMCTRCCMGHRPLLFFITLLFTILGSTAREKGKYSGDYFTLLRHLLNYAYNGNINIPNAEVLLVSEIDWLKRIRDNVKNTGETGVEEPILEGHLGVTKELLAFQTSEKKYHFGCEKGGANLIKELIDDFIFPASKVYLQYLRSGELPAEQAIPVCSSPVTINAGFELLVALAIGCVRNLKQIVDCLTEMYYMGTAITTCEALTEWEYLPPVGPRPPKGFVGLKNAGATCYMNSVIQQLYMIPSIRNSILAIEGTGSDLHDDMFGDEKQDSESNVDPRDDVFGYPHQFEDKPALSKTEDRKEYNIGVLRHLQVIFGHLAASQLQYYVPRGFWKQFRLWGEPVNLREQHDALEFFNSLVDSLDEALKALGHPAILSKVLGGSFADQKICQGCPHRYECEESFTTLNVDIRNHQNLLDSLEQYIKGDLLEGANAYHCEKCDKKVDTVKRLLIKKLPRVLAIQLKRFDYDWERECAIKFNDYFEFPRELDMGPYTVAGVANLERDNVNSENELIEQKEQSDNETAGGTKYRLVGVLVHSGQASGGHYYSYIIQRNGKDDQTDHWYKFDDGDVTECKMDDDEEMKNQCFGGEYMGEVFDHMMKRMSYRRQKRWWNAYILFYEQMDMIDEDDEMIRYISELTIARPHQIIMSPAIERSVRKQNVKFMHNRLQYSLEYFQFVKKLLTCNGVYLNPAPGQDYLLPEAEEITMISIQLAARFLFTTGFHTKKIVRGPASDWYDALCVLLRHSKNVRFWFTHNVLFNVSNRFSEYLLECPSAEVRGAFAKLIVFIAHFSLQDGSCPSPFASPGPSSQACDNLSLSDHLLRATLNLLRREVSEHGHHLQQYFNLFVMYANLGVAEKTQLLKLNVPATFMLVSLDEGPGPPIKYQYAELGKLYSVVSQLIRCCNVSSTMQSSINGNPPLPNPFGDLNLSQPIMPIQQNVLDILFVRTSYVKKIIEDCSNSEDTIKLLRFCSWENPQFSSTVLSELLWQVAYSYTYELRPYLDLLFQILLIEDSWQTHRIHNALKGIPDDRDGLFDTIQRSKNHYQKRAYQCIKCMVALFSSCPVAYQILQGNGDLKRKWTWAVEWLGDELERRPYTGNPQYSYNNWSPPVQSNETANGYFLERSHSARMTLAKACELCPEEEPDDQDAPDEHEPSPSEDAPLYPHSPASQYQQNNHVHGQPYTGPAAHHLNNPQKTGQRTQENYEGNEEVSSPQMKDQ
Chain of UniProt P51784 (P51784 whole entry): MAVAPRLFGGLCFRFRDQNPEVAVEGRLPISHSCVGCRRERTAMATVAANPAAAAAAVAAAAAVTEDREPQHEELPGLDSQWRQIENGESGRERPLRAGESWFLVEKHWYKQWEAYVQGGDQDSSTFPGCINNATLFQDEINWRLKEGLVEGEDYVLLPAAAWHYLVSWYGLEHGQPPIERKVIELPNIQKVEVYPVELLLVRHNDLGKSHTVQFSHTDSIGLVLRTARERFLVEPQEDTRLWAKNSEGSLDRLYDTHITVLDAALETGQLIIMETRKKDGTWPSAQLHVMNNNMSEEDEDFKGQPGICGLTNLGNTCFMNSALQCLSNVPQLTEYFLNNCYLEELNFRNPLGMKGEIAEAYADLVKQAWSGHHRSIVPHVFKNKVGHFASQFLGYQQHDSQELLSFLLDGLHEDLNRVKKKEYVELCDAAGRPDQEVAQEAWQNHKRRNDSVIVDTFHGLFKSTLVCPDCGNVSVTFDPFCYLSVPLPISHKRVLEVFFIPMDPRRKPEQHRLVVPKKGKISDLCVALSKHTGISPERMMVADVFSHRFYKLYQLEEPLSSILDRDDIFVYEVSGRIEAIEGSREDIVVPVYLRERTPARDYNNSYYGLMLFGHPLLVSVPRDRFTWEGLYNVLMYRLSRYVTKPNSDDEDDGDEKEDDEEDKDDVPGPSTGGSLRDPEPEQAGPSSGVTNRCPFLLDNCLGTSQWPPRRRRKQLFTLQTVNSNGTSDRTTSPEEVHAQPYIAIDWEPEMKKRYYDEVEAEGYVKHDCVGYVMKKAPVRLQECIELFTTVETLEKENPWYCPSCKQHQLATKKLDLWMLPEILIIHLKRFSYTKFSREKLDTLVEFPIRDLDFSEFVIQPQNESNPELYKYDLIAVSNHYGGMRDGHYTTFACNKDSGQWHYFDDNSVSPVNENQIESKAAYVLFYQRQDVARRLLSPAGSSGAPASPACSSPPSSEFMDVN

| SMILES | log2 ratio of Biotin-Ahx-Ub-VS probe labelling [1] | log2 ratio of Biotin-Ahx-Ub-VS probe labelling [2] | log2 ratio of Biotin-Ahx-Ub-VS probe labelling [3] | log2 ratio of Biotin-Ahx-Ub-VS probe labelling [4] | log2 ratio of Biotin-Ahx-Ub-VS probe labelling [5] | log2 ratio of Biotin-Ahx-Ub-VS probe labelling [6] | log2 ratio of Biotin-Ahx-Ub-VS probe labelling [7] |
| --- | --- | --- | --- | --- | --- | --- | --- |
| Cc1c(C#N)c(NC(=O)CCl)n(Cc2ccco2)c1C | -0.255 | -0.349 | -0.169 | -2.48 (active) | -0.304 | -0.313 | -0.0342 |
| C[C@@H](NC(=O)CCl)c1cccc(C#N)c1 | -0.38 | 0.045 | -0.157 | -0.912 | -0.136 | -0.111 | -0.0878 |
| Cn1cc(CN(Cc2ccc(Cl)cc2)C(=O)CCl)cn1 | -0.606 | -0.11 | 0.147 | -0.82 | -0.065 | -0.327 | -0.0228 |
| Cc1ccc(C)c(NC(=O)CCl)c1 | -0.612 | -0.335 | -0.41 | -0.57 | -0.295 | -0.449 | -0.599 |
| CNC(=O)C1(NC(=O)CCl)CCCCC1 | 0.215 | 0.188 | -0.364 | -0.591 | -0.0698 | 0.0155 | -0.0513 |
| COc1cccc(CN(C)C(=O)CCl)c1 | -0.462 | -0.179 | -0.0411 | -0.149 | 0.258 | -1.23 (active) | 0.0172 |
| Cc1ccc(N2CCC(NC(=O)CCl)C2=O)cc1 (stereo not drawn) | 0.561 | 0.0347 | -0.0872 | -0.518 | -0.134 | 0.0412 | 0.132 |
| Cc1cc(Cl)ccc1NC(=O)CCl | 0.519 | -0.115 | -0.142 | -0.396 | -0.193 | -0.477 | -0.175 |
| Cl.O=C(CCl)N1CCCC(c2ncc[nH]2)C1 (stereo not drawn) | 0.0496 | 0.000136 | -0.124 | -0.0422 | 0.113 | -0.517 | -0.0255 |
| O=C(CCl)N(C1=CCCCC1)C1CC1 | 0.309 | -0.0543 | -0.118 | -0.435 | -0.351 | 0.0561 | -0.0863 |
| CN(CCc1ncc(Br)cn1)C(=O)CCl.Cl | -0.225 | -0.0725 | -0.508 | -1.75 (active) | -0.437 | -0.752 | 0.0394 |
| Cl.O=C(CCl)NCCN1CCc2ccccc21 | -0.631 | -0.722 | -0.805 | -0.934 | -0.844 | -0.971 | -0.814 |
| CC(O)CC1CCN(C(=O)CCl)CC1 (stereo not drawn) | 0.0435 | -0.0578 | -0.0758 | -0.714 | 0.0392 | 0.164 | -0.124 |
| Cc1nc(CC2CCN(C(=O)CCl)CC2)no1 | -0.771 | -0.658 | -0.786 | -1.04 (active) | -0.59 | -0.834 | -0.679 |
| O=C(CCl)N1CCOC2(CCC2)C1 | 0.31 | 0.244 | 0.00991 | -0.696 | 0.0475 | -0.71 | 0.154 |
| Cl.O=C(CCl)NCc1cc2c(nc1O)CCCC2 | -0.0624 | 0.0791 | -0.333 | -0.515 | -0.244 | -0.421 | -0.158 |
| O=C(CCl)Nc1cccc2ncccc12 | 0.145 | 0.265 | -0.164 | -0.784 | -0.437 | -1.64 (active) | 0.469 |
| O=C(CCl)N1CCOCC1C1CC1 (stereo not drawn) | -0.0511 | 0.141 | -0.288 | -0.663 | -0.279 | -0.344 | -0.172 |
| Cc1noc(C)c1CNC(=O)CCl | -0.346 | -0.582 | -0.715 | -1.28 (active) | -0.835 | -1.01 (active) | -0.752 |
